High-throughput results: PubChem BioAssay, Johns Hopkins Ion Channel Center
Sampled rows, rich in hits. Any-hit rate of the full collection: about 2.4%.
TMEM16A inh = inhibitors of mouse TMEM16A calcium-activated chloride channel; HEK293 TMEM16A/YFP iodide influx fluorescence, ionomycin; normalized B-score (activity score, 25-100; higher = stronger inhibition) at 10 µM; 310,000 tested, 1.2% active;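 active means ratio plate-corrected score three or more library SD toward inhibition, starting fluorescence score within five deviations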;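 further: score derived from kinetic fluorescence span divided by baseline fluorescence per well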
Target sequence (Q8BHY3 whole entry, looked up): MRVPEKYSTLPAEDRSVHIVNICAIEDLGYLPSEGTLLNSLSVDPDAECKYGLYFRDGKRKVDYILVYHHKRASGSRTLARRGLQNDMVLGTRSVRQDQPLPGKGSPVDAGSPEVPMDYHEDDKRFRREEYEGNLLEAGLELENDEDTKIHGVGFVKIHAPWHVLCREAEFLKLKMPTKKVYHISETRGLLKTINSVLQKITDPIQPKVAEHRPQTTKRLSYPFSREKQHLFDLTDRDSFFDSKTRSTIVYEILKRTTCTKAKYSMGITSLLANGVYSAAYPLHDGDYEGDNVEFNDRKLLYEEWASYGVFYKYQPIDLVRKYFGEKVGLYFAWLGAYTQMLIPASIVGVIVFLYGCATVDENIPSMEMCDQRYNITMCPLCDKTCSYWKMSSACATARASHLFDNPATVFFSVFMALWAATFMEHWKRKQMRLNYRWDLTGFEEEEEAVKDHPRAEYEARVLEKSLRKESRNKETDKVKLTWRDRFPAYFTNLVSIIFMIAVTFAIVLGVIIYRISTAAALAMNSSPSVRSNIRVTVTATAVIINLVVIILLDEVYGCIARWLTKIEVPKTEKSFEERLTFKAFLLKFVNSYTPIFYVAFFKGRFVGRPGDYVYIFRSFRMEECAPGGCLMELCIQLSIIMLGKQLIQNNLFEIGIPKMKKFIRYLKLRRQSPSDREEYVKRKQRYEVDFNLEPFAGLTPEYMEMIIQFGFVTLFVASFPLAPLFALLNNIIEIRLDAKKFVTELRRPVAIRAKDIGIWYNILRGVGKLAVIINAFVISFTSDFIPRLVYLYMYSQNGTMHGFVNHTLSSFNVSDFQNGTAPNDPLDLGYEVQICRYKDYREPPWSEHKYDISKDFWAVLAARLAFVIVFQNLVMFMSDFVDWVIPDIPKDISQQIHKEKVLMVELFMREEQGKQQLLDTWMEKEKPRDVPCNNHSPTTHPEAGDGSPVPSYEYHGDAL
CHT PAM = allosterically activates the human high affinity choline transporter | B-score at 10 µM | 310,000 tested, 0.49% active | AID 488977 | CHT-expressing cells, membrane potential dye, choline EC20; hits give high values; LV-AA mutant CHT in HEK293 cells | Q9GZV3;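 active means initial fluorescence not abnormally high and integrated response B-score, plate-corrected, over 3 SD above library mean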
TMEM16A act = mouse TMEM16A channel activation, primary screen; Q8BHY3; HEK293 TMEM16A/YFP-H148Q/I152L, iodide quench fluorescence; hits give low values; B-score at 10 µM; 340,000 tested, 0.3% active;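 active means fluorescence-ratio B-score plate-corrected deviation score at least 3 library SD below zero, with starting fluorescence score within 5 deviations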;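 further: channel opened by trigger with iodide after compound preincubation; score built on the fluorescence ratio of max minus min over baseline; more negative score means more quench and so TMEM16A activation or potentiation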
CHT inh = human CHT choline transport inhibition | Q9GZV3 | CHT-expressing cells, membrane potential dye, choline response; hits give low values | B-score at 10 µM | 310,000 tested, 0.86% active | AID 488975;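 active means B-score over 3 SD under the library average, and starting fluorescence ratio not unusually high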;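 further: choline stimulus applied at its EC90 after an EC20 pre-addition; B-score computed on integrated fluorescence ratio after choline addition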
CHT activ conf = human CHT activation, confirmatory screen; shares compounds with CHT PAM; CHT-expressing cells, membrane potential dye fluorescence (FDSS); % of choline EC20–EC90 response window; HEK293 expressing CHT LV-AA mutant; choline added at its EC20; activation, % at 10 µM; 2,500 tested, 91% active; AID 504833;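 active means primary screen active, with duplicate mean activation above negative control mean plus 3 SD, cut at about 11% in these data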
HEK293 MP dye = activity in parental HEK293 cells lacking CHT; shares compounds with CHT PAM; membrane potential dye fluorescence (FDSS); measured after EC20 choline addition; ratio readout change at 10 µM, hits read low; 2,500 tested, 62% active;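 active means duplicate-averaged ratio beyond 3 SD from buffer wells, up or down, though filed actives are nearly all decreases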
Each line names hits and unclear results; the compound was inactive in the other large screens (follow-up assays come after a bar, where shown).

CC(=O)Nc1ccc(NC(=O)c2ccc(COc3ccc(C)cc3)o2)cc1	none
Cc1ccc2c(CSc3nc4ccccc4c(=O)n3CCCO)cc(=O)oc2c1C	CHT PAM 6.87 | CHT activ conf 14.7 | HEK293 MP dye inactive
COc1ccc(CNC(=O)C2CCN(S(=O)(=O)c3ccccc3)CC2)cc1	none
CCn1c2ccccc2c2cc(CNCc3ccc(OC)cc3OC)ccc21	TMEM16A inh 100, CHT PAM 16 | CHT activ conf inactive | HEK293 MP dye inactive
Clc1cc2c(c(CSc3nc4ccccc4n4cccc34)c1)OCOC2	none
c1ccc2c(N3CCOCC3)nc(N3CCOCC3)nc2c1	CHT PAM 12 | CHT activ conf 48 | HEK293 MP dye -86
c1ccc(-c2nnc(-c3ccccn3)nc2NC2CCCCC2)cc1	none | CHT activ conf inactive | HEK293 MP dye inactive
Fc1ccc(C(c2nnnn2C2CCCC2)N(Cc2ccco2)CC2CCCO2)cc1 (stereo unspecified)	CHT PAM 8.6 | CHT activ conf 46 | HEK293 MP dye inactive
CC(C)(C)N(NC(=O)c1ccccc1)C(=O)c1cccc(C(=O)N(NC(=O)c2ccccc2)C(C)(C)C)c1	CHT PAM 8.5 | CHT activ conf 35 | HEK293 MP dye inactive
Cn1nnc2cc(C(=O)Nc3cccnc3)ccc21	CHT PAM 6.7 | CHT activ conf 52 | HEK293 MP dye -34
Cc1ccc(NCC(=O)c2ccc([N+](=O)[O-])cc2)cc1	CHT PAM 6.43 | CHT activ conf 11.1 | HEK293 MP dye -22.9
CC1CC(O)C(C)CN1 (stereo unspecified)	none (no result: TMEM16A inh, CHT PAM, CHT inh)
c1ccc2c(c1)nc(N1CCCCCC1)c1ccccc12	none
O=C(CSc1c2c(nc3cc(Cl)ccc13)CCCC2)NCCN1CCOCC1	none
Fc1ccc(-c2cn(-c3ccccc3)c3[n+]2CCS3)cc1	none | CHT activ conf 51 | HEK293 MP dye -42
Cc1noc(C)c1C(=O)OCC(=O)Nc1cc(Cl)ccc1Oc1ccccc1	CHT PAM 6.7 | CHT activ conf 28 | HEK293 MP dye inactive
c1ccc(-c2csc(Nc3cccnc3)n2)nc1	none | CHT activ conf 50.1 | HEK293 MP dye -55.3
CC(NC(=O)CN(C)CC(=O)Nc1ccc(Cl)cc1)c1ccc(F)cc1 (stereo unspecified)	none (no result: TMEM16A inh, CHT PAM, CHT inh)
CCOC(=O)c1c[nH]c2c3c(ccc2c1=O)CCCC3	none
CN(C)c1ccnc(Nc2ccccc2)c1C#N	CHT PAM 6.3 | CHT activ conf 52 | HEK293 MP dye -35
CCOC(=O)C1(CCOc2ccccc2)CCN(Cc2ccc(-n3cccn3)cc2)CC1	TMEM16A inh 25, CHT PAM 6.3 | CHT activ conf 27 | HEK293 MP dye inactive
O=C(Cc1c(Cl)cccc1Cl)OCC(=O)N1CCN(C(=O)c2ccco2)CC1	none
CCOC(=O)c1c(NC(=O)c2ccco2)n(C2CCCCC2)c2nc3ccccc3nc12	CHT PAM 7.26 | CHT activ conf 42.0 | HEK293 MP dye inactive
CCOc1cc(/C=C/c2cccc[n+]2C)ccc1O	CHT PAM 6.9 | CHT activ conf 48 | HEK293 MP dye -31
O=C(OCC(=O)N(CCc1ccccc1)Cc1ccccc1)c1ccccc1O	CHT PAM 6.5 | CHT activ conf 38 | HEK293 MP dye inactive
CCOc1ccc(NC(=O)COC(=O)CCS(=O)(=O)c2ccc(C)cc2)cc1	none
CCC(=Nc1ccccc1OC)C1=C(O)CC(c2ccccc2)CC1=O (stereo unspecified)	CHT PAM 12 | CHT activ conf 32 | HEK293 MP dye inactive
CCCn1c(SCc2ccc(C(=O)OC)o2)nc2ccccc2c1=O	CHT PAM 6.71 | CHT activ conf 48.2 | HEK293 MP dye inactive
CN(C)S(=O)(=O)c1ccc(NC(=O)C2COc3ccccc3O2)cc1 (stereo unspecified)	none
CCC(=O)Nc1sc2c(c1C(N)=O)CCN(C(C)=O)C2	none
CCn1c(/C=N/Nc2ccc(C(=O)O)cc2)nc2ccccc21	CHT PAM 6.3 | CHT activ conf 44 | HEK293 MP dye -35
CC(=O)OCC1(C)CN(c2ccccc2)N(C(=O)c2ccc(F)cc2)C1=O (stereo unspecified)	none
Cc1cc(NCCCn2ccnc2)n2nc(-c3ccc(Cl)cc3)cc2n1	CHT PAM 8.9 | CHT activ conf 38 | HEK293 MP dye -80
O=C(Cn1c(=O)c2cccn2c2ccccc21)NCCCN1CCCCC1	none
Cc1cc(Nc2ccccc2)cc(=O)n1C	none
Nc1nc(CN2CCOCC2)cs1	none
O=S(=O)(c1ccccc1)N1CCN(c2nc(-c3cccnc3)nc3ccccc23)CC1	none (no result: TMEM16A inh, CHT PAM, CHT inh)
C[N+](C)(CCOc1ccccc1)Cc1ccccc1	none (no result: TMEM16A inh, CHT PAM, CHT inh)
CCN1/C(=C/c2cc[n+](C)cc2)C=Cc2cc(C)ccc21	none | CHT activ conf 20.6 | HEK293 MP dye -61.1
COc1cc(NC(=O)COC(=O)c2[nH]c(C)c(C(C)=O)c2C)cc(OC)c1	none (no result: TMEM16A inh, CHT PAM, CHT inh)
NNC(=O)c1ccc(COc2ccc(Br)cc2)o1	none
Cc1cc(C)c(NC(=O)C2CC(=O)N(C(C)C)C2)c(C)c1 (stereo unspecified)	none
CC(C)(C)c1ccc(NC(=O)N2CCCN(c3c(Cl)cncc3Cl)CC2)cc1	none | CHT activ conf 12 | HEK293 MP dye inactive
Cc1ccc(S(=O)(=O)N2CCCC(C(=O)NCCC(C)C)C2)cc1 (stereo unspecified)	none
Cc1cccc(Cn2c(Cc3ccccc3)nc3ccccc32)c1	CHT PAM 9.8 | CHT activ conf inactive | HEK293 MP dye inactive
c1ccc(CN(Cc2ccco2)C(c2ccncc2)c2nnnn2C2CCCC2)cc1 (stereo unspecified)	none
Nc1nc(N2CCN(C(=O)c3ccco3)CC2)nc2ccc(Br)cc12	none | CHT activ conf 19.9 | HEK293 MP dye -31.6
O=C(CS(=O)(=O)Cc1ccccc1)N1CCN(c2ccccc2F)CC1	none
COc1ccc(-c2cn3cccnc3n2)cc1F	none | CHT activ conf 15 | HEK293 MP dye -33
COc1ccc(C)cc1NS(=O)(=O)c1ccc2c(c1)oc(=O)n2C	none
Cc1cc(C)n2cc(CSc3nc4cc(Cl)ccc4o3)nc2n1	none
COc1ccc(C(=O)Nc2ccncc2)c(OC)c1	CHT PAM 6.59 | CHT activ conf 21.5 | HEK293 MP dye -55.9
Cc1ccccc1N1CCN(Cc2c(C#N)c3ccccc3n2C)CC1	none
NC(=O)c1ccc(Cn2c(C(=O)c3cc(Cl)c(N)c(Cl)c3)c3ccccc3[n+]2[O-])cc1	none
O=C(COc1ccc(Br)cc1CNC1CCCC1)Nc1ccccc1	none | CHT activ conf inactive | HEK293 MP dye inactive
